The values that follow come from the supplement of paper PMC13380429.

In the test the test system is Vero E6 infected with SARS-CoV-2. Kind of test: morphology score (similarity to uninfected cells); higher = more like uninfected cells. To be noted: 24 h.
In turn, `CC(CCc1ccccc1)NC(C)C(O)c1ccc(O)cc1` (stereo not given) [buphenine] (10 µM) displayed a morphology score of -0.137.
For `Cc1ccc(/C=N/NC(=O)c2ccccc2Oc2ccccc2)o1` (10 µM), the morphology score turned out to be 0.268.
In turn, `Cc1cc(-c2cc(OC(=O)c3ccccc3)ccc2Cl)cc2nnc(Nc3ccc(OCCN4CCCC4)cc3)nc12` (10 µM) registered a morphology score of -0.0439.
As for `O=c1c(-n2ccnn2)c[nH]n1-c1cc(N2CCOCC2)ncn1` [molidustat] (10 µM), the morphology score worked out at 0.0599.
For `CCCC(=O)C1CCN(c2ncnc3c2CN(C(=O)c2ccc(-c4ccccc4)cc2)CC3)CC1` (10 µM), the morphology score came out at 0.0512.
The result for `O=C(NCCCN1CCOCC1)c1cnn2c(-c3ccccc3)cc(-c3ccccc3)nc12` [reversan] (10 µM) reads 0.226; that for `CC1=C(CC(=O)O)c2cc(F)ccc2/C1=C\c1ccc([S+](C)[O-])cc1` (stereo not given) [sulindac] (10 µM), 0.0804.
For `N=C(N)N` [guanidine] (0.833333 µM) the value was -0.293.
In turn, `CC(C)c1noc(N2CCC(COc3ccc(-c4ccc(S(C)(=O)=O)cc4)nc3)CC2)n1` (10 µM) came in with a morphology score of -0.0966.
The result for `Cc1cnc(C(=O)O)c[n+]1[O-]` [acipimox] (10 µM) reads 0.0683; that for `NC(=O)c1ccc(I)c([N+](=O)[O-])c1` [iniparib] (10 µM), 0.0662.
The result for `Clc1ccccc1C(c1ccccc1)(c1ccccc1)n1ccnc1` [clotrimazole] (10 µM) reads 0.254; that for `CNC(=O)c1cc(COc2nnc(Nc3ccc(Cl)cc3)c3ccoc23)ccn1` [telatinib] (10 µM), 0.0611; that for `O=C(COP(=O)(O)O)[C@@H](O)[C@H](O)[C@H](O)COP(=O)(O)O` [fosfructose] (10 µM), -0.202.
For `c1cc(Nc2cc(C3CC3)n[nH]2)nc(Nc2ccc3[nH]cnc3c2)n1` (0.833333 µM) the value was -0.282; for `CCOC(=O)c1ccc(OCCC2CCN(c3ccc(C)nn3)CC2)cc1` [pirodavir] (10 µM), 0.0282; for `COc1ccc2c(c1)C(C(=O)N(Cc1ccc(N(C)C)cc1)c1ccc(C(C)C)cc1)CCC2` (stereo not given) (10 µM), 0.106.
As to `COc1ccc(C(=O)NCc2ccc(OCCN(C)C)cc2)cc1OC` [itopride] (10 µM), the morphology score was determined as 0.19.
As to `CS(=O)(=O)c1cc(F)cc2c3c(n(Cc4ccc(Cl)cc4)c12)[C@@H](CC(=O)O)CC3` [laropiprant] (10 µM), the morphology score came out at 0.0115.
For `COc1cc2c(cc1Cc1cccc(Cl)c1F)c(=O)c(C(=O)O)cn2[C@H](CO)C(C)C` [elvitegravir] (10 µM) the value was 0.0588; for `NC(=O)c1ccc2[nH]ccc2c1` (10 µM), 0.192.
The result for `OCCCNc1ccccc1` [3-anilinopropan-1-ol] (10 µM) reads -0.164; that for `CC(C)OC(=O)[C@H](C)N[P@](=O)(CO[C@H](C)Cn1cnc2c(N)ncnc21)Oc1ccccc1` [tenofovir-alafenamide] (10 µM), -0.0883; that for `C=CC(=O)Nc1cc(Nc2nccc(-c3cn(C)c4ccccc34)n2)c(OC)cc1N(C)CCN(C)C` [osimertinib] (10 µM), -0.27.
For `Nc1ccc(S(=O)(=O)Nc2cnc3ccccc3n2)cc1` [sulfaquinoxaline] (10 µM) the value was 0.114; for `Cc1ccc(Nc2c(F)cccc2Cl)c(CC(=O)O)c1` [lumiracoxib] (10 µM), 0.182.
`FC(F)OC(F)(F)C(F)Cl` (stereo not given) [enflurane] (10 µM): the morphology score worked out at 0.188.
The compound `Cn1ccnc1S` [methimazole] (10 µM) came in with a morphology score of -0.0741.
For `C=C[C@@H]1C[C@]1(NC(=O)[C@@H]1C[C@@H](Oc2ncc(OC)c3ccc(Cl)cc23)CN1C(=O)[C@@H](NC(=O)OC(C)(C)C)C(C)(C)C)C(=O)NS(=O)(=O)C1CC1` [asunaprevir] (10 µM) the value was 0.192.
The result for `Cn1cc(C(=O)OCC2CCN(CCNS(C)(=O)=O)CC2)c2ccccc21` (10 µM) reads 0.228; that for `O[C@H]1CC[C@H](Nc2nc(-c3ccccc3)nc3[nH]ccc23)CC1` (10 µM), 0.409; that for `COc1ccsc1CNCC[C@@]1(c2ccccn2)CCOC2(CCCC2)C1` (10 µM), -0.0456.
Compound `CO[C@H]1/C=C\C=C(/C)C(=O)NC2=CC(=O)C(NCCN(C)C)=C(C[C@@H](C)C[C@H](OC)[C@H](O)[C@@H](C)/C=C(\C)[C@@H]1OC(N)=O)C2=O` [alvespimycin] (10 µM) registered a morphology score of 0.255.
As for `O=c1ccc2ccc(O)c(O)c2o1` [daphnetin] (10 µM), the morphology score is 0.0316.
On to `O=c1sn(-c2cccc3ccccc23)c(=O)n1Cc1ccccc1` [tideglusib] (10 µM), for which the morphology score was found to be 0.109.
In turn, `COc1cccc(NC(=O)/C=C/c2ccc(Cl)cc2)c1` (10 µM) registered a morphology score of -0.0484.
Consider `CCN(CC)CCCCC1CCN(CC(=O)N2c3ccccc3C(=O)Nc3cccnc32)CC1` (10 µM), for which the morphology score was found to be 0.0682.
For `O=C(O)CNC(=O)c1ccccc1I` [2-iodohippuric-acid] (10 µM) the value was -0.111; for `N[C@@H]1CCN(c2cccnc2)C1` (10 µM), 0.0226.
`NS(=O)(=O)c1cc(C(=O)O)c(NCc2ccco2)cc1Cl` [furosemide] (10 µM) showed a morphology score of 0.0455.
